PNC assembly inh: inhibitors of perinucleolar compartment assembly | PC3M PTB-GFP, PNC prevalence imaging, 16 h; hits give low values | activity change (PNC), negative = inhibition, % at 10 µM | 3.1% of 140,000 active | AID 2417;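 active means readout at or below -70, meaning at least 70% loss of cells showing the perinucleolar compartment, a nuclear body marking cancer cells; inconclusive means readout between -30 and a set limit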
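Compounds are pinned in duplicate onto adhered PC3M cells stably expressing GFP-tagged PTB and incubated 16 h at 37 C. Cells are then fixed, nuclei stained with Hoechst, and PNC-positive cells counted.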
HPGD block: blocks human HPGD enzyme activity | purified HPGD, NADH fluorescence kinetic, PGE2 substrate | Potency, µM, actives largely listed as inhibitors | 4.3% of 150,000 active
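20 nM HPGD preincubated 15 min at room temperature with compound in 50 mM Tris-HCl pH 8, 0.01% Tween 20. Started with 1 mM NAD+ and 30 uM prostaglandin E2; NADH fluorescence (360/450 nm) read 5 times over 30-s intervals, last minus first.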
KDM4E inh: blocks human JMJD2E demethylase activity. JMJD2E catalytic domain, FDH-coupled NADH fluorescence (FDH is formaldehyde dehydrogenase). B2RXH2. Potency, µM (series often up to 57.1 µM), most hits filed as inhibitors. 1.6% of 230,000 active; further: nearly all actives have a fitted effect of over 50% in size
Target sequence (B2RXH2 1-337 limits assumed): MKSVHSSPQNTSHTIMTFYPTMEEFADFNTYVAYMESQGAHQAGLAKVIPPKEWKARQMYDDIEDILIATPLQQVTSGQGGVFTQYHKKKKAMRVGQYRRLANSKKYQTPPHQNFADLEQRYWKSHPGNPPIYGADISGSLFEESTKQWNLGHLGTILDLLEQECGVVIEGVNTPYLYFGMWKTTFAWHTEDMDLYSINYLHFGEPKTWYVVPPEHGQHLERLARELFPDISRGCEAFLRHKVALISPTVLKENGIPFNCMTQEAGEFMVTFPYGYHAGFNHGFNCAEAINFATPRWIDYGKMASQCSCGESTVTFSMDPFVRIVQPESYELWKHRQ
ALDH1A1 inh: ALDH1A1 (human) enzyme inhibition; Purified ALDH1A1, NADH fluorescence, propionaldehyde substrate; P00352; AID 1030; Potency, µM (highest dose often 75.3 µM), actives largely listed as inhibitors; 7.3% of 220,000 active
Hits are given with their value; i = inactive; ? = inconclusive; nt = no result given; [ ] = dose if it differs, or a comment. A selection: hits, their analogues and other compounds. The true share with any hit is near 11%. Unless noted, the call rests on the fitted dose curve; in most records, active means well fitted inhibition curve with a large enough effect (not every such curve was filed as active); inconclusive means small, poorly fitted or top-dose-only effect, or another doubt; inactive means no such curve, though single readings can be large or run the other way.

SMILES	PNC assembly inh	HPGD block	KDM4E inh	ALDH1A1 inh
O=C(COC(=O)c1cnc(Cl)c(Cl)c1)NCc1ccc2c(c1)OCO2	i	i	i	2.2µM
O=c1[nH]c(SCc2c(Cl)c(Cl)c(Cl)c(Cl)c2Cl)nc(=S)[nH]1	nt	4µM	nt	i[13.5 µM]
COC(=O)NCC(c1cccnc1)N1CCOCC1 (stereo not given)	i	i	?	?
c1ccc(CCc2nn3c(C4COc5ccccc5O4)nnc3s2)cc1 (stereo not given)	i	10µM	i	10µM
COc1ccc(-c2nnc(SCc3cc(C)ccc3C)n2N)cc1	i	?	i	22µM
CCSc1ncc(/C=N/Nc2ccccc2)n1C	?	i	i	?
O=C(N/N=C/c1ccccn1)c1c[nH]c2ccccc12	nt	nt	?	i
CC(C)OCCCN1CN(S(=O)(=O)c2cccc(Cl)c2)c2nc3ccccc3nc21	i	i	?	?
COc1ccc([C@@H]2[C@@H](O)[C@H](O)[C@@H](C)N2C)cc1OC	nt	i	i	i
Cc1cccc(OCC(=O)NNC(=O)c2cc3ccccc3oc2=O)c1	i	i	i	?
CC(C)(C)C1CCC2(CC1)C(C#N)=C(SCC(=O)Nc1ccccc1)NC(=O)C2C#N (stereo not given)	i	?	i	8.91µM
O=C(N=C1c2ccccc2CN1c1ccc(F)c(F)c1)c1cccnc1	nt	nt	i	14µM
CCOC(=O)COc1ccc(C(=O)c2ccccc2)c(O)c1	i	15.8µM	i	i
COc1ccc(C2=NN(CN3C(=O)C(=O)c4ccccc43)C(c3ccc(Br)cc3)C2)cc1 (stereo not given)	i	i	i	0.28µM
CC1CCN(C(=O)CNS(=O)(=O)c2ccc(Br)s2)CC1	i	i	i	8.9µM
COC(=O)c1cccc(-n2nnnc2SCC(=O)Nc2nc3c(s2)CCCC3)c1	i	20µM	i	?
O=C(NCc1nnc2c3ccccc3c(-c3ccccc3)nn12)c1ccc(Cl)cc1	-111	i	i	i
Cc1cc(C(=O)NCCc2ccc(S(=O)(=O)NC(=O)NN3CCCCCC3)cc2)no1	nt	i	nt	i
COc1ccccc1-n1c(SCC(=O)N2CCCC2)nnc1-c1ccccc1	nt	nt	i	nt
CCOC(=O)OCC1C=C[C@H](c2cc(-c3ccccc3)ccc2O)C(c2ccc(C(C)=O)cc2)O1 (stereo not given in full)	nt	nt	nt	i[13.5 µM]
COc1ccc(CCCc2nnc(SCC(=O)Nc3ccccc3F)o2)cc1	nt	nt	i	?
CC(C)c1ccc(-c2nnc(N)s2)cc1	i	35µM	?	i
O=C(Nc1ccc(CN2CCOCC2)cc1)c1ccc(N2CCCC2)c([N+](=O)[O-])c1	nt	nt	i	11µM
CCC1=C2CC[C@H]3C(=O)N(c4ccccc4)C(=O)[C@H]3[C@H]2[C@@]2(Cc3ccccc3)C(=O)N(CC(=O)OC)C(=O)N2C1=O	nt	i	i	i
N#CC(C#N)=Cc1cn(-c2ncc(C(F)(F)F)cc2Cl)c2ccccc12	i	i	i	?
SMILES	PNC assembly inh	HPGD block	KDM4E inh	ALDH1A1 inh
Cc1cc(O)c(C=O)c2c1C(=O)Oc1c(CO)c(O)c3c(c1O2)C(O)OC3=O (stereo not given)	nt	nt	20µM	?
CC(C)(/C=N/O)/[N+]([O-])=C/C=[N+](\[O-])C(C)(C)/C=N/O	i	i	i	?
O=C1C2CCCCC2C(=O)N1c1ccc(NC2CCCCC2)c([N+](=O)[O-])c1 (stereo not given)	i	i	i	10µM
Cn1c(=O)c2c(nc(N3CCc4ccccc4C3)n2C)n(C)c1=O	nt	nt	i	?
COc1ccc(N2C(=O)CC(N3CCN(c4ccc(S(=O)(=O)N5CCCC5)cc4)CC3)C2=O)cc1 (stereo not given)	i	i	i	22µM
O=c1cc(-c2ccc(O)c(O)c2)oc2cc(OC3OC(CO)C(O)C(O)C3O)cc(O)c12 (stereo not given)	nt	i	11µM	?
COc1ccc(C2CC(c3ccccc3)n3nnnc3N2)cc1 (stereo not given)	-110.7	i	i	?
COc1ccc(-c2cnc(N)n2CC2CCCO2)cc1 (stereo not given)	?	i	i	40µM
N[C@@H](CCC(=O)N[C@H](CSN=O)C(=O)NCC(=O)O)C(=O)O	nt	i	?	i
COC(=O)c1ccc(OC(=O)C2CC(=O)N(c3cccc(C)c3)C2)cc1 (stereo not given)	i	?	i	17.8µM
O=C(CC1C(=O)NCCN1CC1CCCCC1)NCc1cc(F)ccc1F (stereo not given)	nt	nt	i	?
C=C(C(=O)c1ccccc1)C(CC(=O)c1ccccc1)c1ccccc1 (stereo not given)	i	i	?	?
O=P(O)(O)C(O)(Cn1ccnc1)P(=O)(O)O	nt	i	nt	i
COc1cccc(Cn2c(=O)c(-c3cccs3)nc3cnc(N4CCN(C)CC4)nc32)c1	nt	i	nt	i
Fc1ccc(-c2nnc(CSc3nnc(-c4cccs4)o3)o2)cc1	?	?	i	i
CCOC(=O)C1=NN(C(C)=O)C2C(=O)N(CC)C(=O)C12 (stereo not given)	nt	nt	i	nt
c1ccc(-c2nnc(CSc3nc4ccccc4[nH]3)o2)cc1	?	28µM	i	i
